± gives the standard deviation of the averaged measurements.
System: Molm13
Test: cell viability relative to DMSO control (bortezomib = 0%); higher = less growth inhibition
Conditions: 10 nM; 72 h
Procedure, shortened: (§1)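 FLT3-ITD+ acute myeloid leukemia cells were dispensed onto a library of 679 approved and investigational compounds in 384-well plates, at 1000 cells per well in 50 µL and a single 10 nM dose, for 72 h. The screen was run in duplicate. Cell viability was read by CellTiter-Glo luminescence on an EnVision reader. Values were converted to percentages by per-plate linear regression between DMSO-treated cells (100%) and positive-control-treated cells (0%).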

Row | Structure (SMILES) | cell viability
1 | COc1ccc2c(c[n+](C)c3c4cc5c(cc4ccc23)OCO5)c1OC [Chelerythrine chloride] | 115 ± 13%
2 | COc1cc([C@@H]2c3cc4c(cc3[C@H](O)[C@H]3COC(=O)[C@@H]23)OCO4)cc(OC)c1OC [Picropodophyllin (PPP)] | 98.4 ± 8.1%
3 | CC(C)(C)c1cc(C=C(C#N)C#N)cc(C(C)(C)C)c1O [Tyrphostin 9] | 96.2 ± 18%
4 | C/C(O)=C(\C#N)C(=O)Nc1cc(Br)ccc1Br | 108 ± 6.6%
5 | N#C/C(=C\c1ccc(O)c(O)c1)C(N)=S | 91.3 ± 7.4%
6 | COC(=O)C1(OC)CC2OC1(C)n1c3ccccc3c3c4c(c5c6ccccc6n2c5c31)C(=O)N(C)C4 (stereo unspecified) | 115 ± 6.2%
7 | CN[C@@H]1C[C@H]2O[C@@](C)([C@@H]1OC)n1c3ccccc3c3c4c(c5c6ccccc6n2c5c31)C(=O)NC4 [Staurosporine] | 11.9 ± 18%
8 | Cc1ccccc1-n1c(Cn2cnc3c(N)ncnc32)nc2cccc(C)c2c1=O | 108 ± 13%
9 | COc1ccc(N(C(=O)Oc2c(C)cccc2C)c2ccnc(Nc3ccc(N4CCN(C)CC4)cc3)n2)c(OC)c1 | 94.5 ± 18%
10 | COc1ccc2c(c[n+](C)c3c4cc5c(cc4ccc23)OCO5)c1OC [Chelerythrine (chloride)] | 106 ± 10%
11 | Cc1ccccc1-n1c(Cn2ncc3c(N)ncnc32)nc2cccc(C)c2c1=O | 117 ± 1.4%
12 | CC(C)=CCC[C@](C)(O)[C@H]1CC[C@]2(C)[C@@H]1[C@H](O)C[C@@H]1[C@@]3(C)CC[C@H](O[C@@H]4O[C@H](CO)[C@@H](O)[C@H](O)[C@H]4O)C(C)(C)[C@@H]3CC[C@]12C [Ginsenoside Rh2] | 116 ± 2.1%
13 | CC(=O)OC(C)(C)/C=C/C(=O)[C@](C)(O)[C@H]1[C@H](O)C[C@@]2(C)[C@@H]3CC=C4[C@H](C[C@H](O)C(=O)C4(C)C)[C@]3(C)C(=O)C[C@]12C [Cucurbitacin B] | 61.7 ± 0.99%
14 | CC(=O)N[C@H]1[C@@H](O[C@@H]2O[C@H](CC(O)[C@H]3O[C@@H](n4ccc(=O)[nH]c4=O)[C@H](O)[C@@H]3O)[C@H](O)[C@H](O)[C@H]2NC(=O)/C=C/CC(C)C)O[C@H](CO)[C@@H](N)[C@@H]1O (stereo partly specified) [Tunicamycin] | 105 ± 14%
15 | COC[C@H]1OC(=O)c2coc3c2[C@@]1(C)C1=C(C3=O)[C@@H]2CCC(=O)[C@@]2(C)C[C@H]1OC(C)=O [Wortmannin] | 114 ± 9%
16 | O=C(O)c1nn(Cc2ccc(Cl)cc2Cl)c2ccccc12 [Lonidamine] | 123 ± 1.8%
17 | O=C([O-])C(Cl)Cl.[Na+] [Sodium†Dichloroacetate] | 74 ± 24%
18 | O=c1[nH]c2ccccc2n1C1CCN(Cc2ccc(-c3[nH]c4cc5ncnc5cc4nc3-c3ccccc3)cc2)CC1 [AKT inhibitor VIII] | 103 ± 12%

System: Mv4-11
Test: as above
Conditions: 10 nM; 72 h
Procedure, shortened: as §1

Row | Structure (SMILES) | cell viability
19 | COc1ccc2c(c[n+](C)c3c4cc5c(cc4ccc23)OCO5)c1OC [Chelerythrine chloride] | 112 ± 6.5%
20 | COc1cc([C@@H]2c3cc4c(cc3[C@H](O)[C@H]3COC(=O)[C@@H]23)OCO4)cc(OC)c1OC [Picropodophyllin (PPP)] | 109 ± 3.8%
21 | CC(C)(C)c1cc(C=C(C#N)C#N)cc(C(C)(C)C)c1O [Tyrphostin 9] | 99.7 ± 4.1%
22 | C/C(O)=C(\C#N)C(=O)Nc1cc(Br)ccc1Br | 114 ± 7.8%
23 | N#C/C(=C\c1ccc(O)c(O)c1)C(N)=S | 104 ± 2.4%
24 | COC(=O)C1(OC)CC2OC1(C)n1c3ccccc3c3c4c(c5c6ccccc6n2c5c31)C(=O)N(C)C4 (stereo unspecified) | 109 ± 2%
25 | CN[C@@H]1C[C@H]2O[C@@](C)([C@@H]1OC)n1c3ccccc3c3c4c(c5c6ccccc6n2c5c31)C(=O)NC4 [Staurosporine] | 5.41 ± 3.4%
26 | Cc1ccccc1-n1c(Cn2cnc3c(N)ncnc32)nc2cccc(C)c2c1=O | 111 ± 5.5%
27 | COc1ccc(N(C(=O)Oc2c(C)cccc2C)c2ccnc(Nc3ccc(N4CCN(C)CC4)cc3)n2)c(OC)c1 | 108 ± 5.2%
28 | COc1ccc2c(c[n+](C)c3c4cc5c(cc4ccc23)OCO5)c1OC [Chelerythrine (chloride)] | 108 ± 1.4%
29 | Cc1ccccc1-n1c(Cn2ncc3c(N)ncnc32)nc2cccc(C)c2c1=O | 117 ± 14%
30 | CC(C)=CCC[C@](C)(O)[C@H]1CC[C@]2(C)[C@@H]1[C@H](O)C[C@@H]1[C@@]3(C)CC[C@H](O[C@@H]4O[C@H](CO)[C@@H](O)[C@H](O)[C@H]4O)C(C)(C)[C@@H]3CC[C@]12C [Ginsenoside Rh2] | 111 ± 2.3%
31 | CC(=O)OC(C)(C)/C=C/C(=O)[C@](C)(O)[C@H]1[C@H](O)C[C@@]2(C)[C@@H]3CC=C4[C@H](C[C@H](O)C(=O)C4(C)C)[C@]3(C)C(=O)C[C@]12C [Cucurbitacin B] | 82.9 ± 4.3%
32 | CC(=O)N[C@H]1[C@@H](O[C@@H]2O[C@H](CC(O)[C@H]3O[C@@H](n4ccc(=O)[nH]c4=O)[C@H](O)[C@@H]3O)[C@H](O)[C@H](O)[C@H]2NC(=O)/C=C/CC(C)C)O[C@H](CO)[C@@H](N)[C@@H]1O (stereo partly specified) [Tunicamycin] | 103 ± 3.8%
33 | COC[C@H]1OC(=O)c2coc3c2[C@@]1(C)C1=C(C3=O)[C@@H]2CCC(=O)[C@@]2(C)C[C@H]1OC(C)=O [Wortmannin] | 110.22 ± 0.09%
34 | O=C(O)c1nn(Cc2ccc(Cl)cc2Cl)c2ccccc12 [Lonidamine] | 120 ± 4.8%
35 | O=C([O-])C(Cl)Cl.[Na+] [Sodium†Dichloroacetate] | 110.7 ± 0.021%
36 | O=c1[nH]c2ccccc2n1C1CCN(Cc2ccc(-c3[nH]c4cc5ncnc5cc4nc3-c3ccccc3)cc2)CC1 [AKT inhibitor VIII] | 103 ± 5.7%

Reference: the supplement of paper PMC8699584
